{"source": "PubChem BioAssay (NCI)", "note": "The panel holds about 83,000 compounds, 20% with a hit somewhere; the sample as a whole holds those more often.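 Each cell line was grown in a 96-well plate and treated with one concentration of compound for 48 hours. Values below 10 were considered active.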 A number with no mark means an inactive call. Calls of active or inactive are those of the source."}
{"tested_on": "NCI-H226 lung", "experiment": "NCI-60 one-dose screen, 48 h (100 = growth as untreated, 0 = no growth, -100 = all killed)", "conditions": "10 µM unless noted"}
{"smiles": "COc1ccc(/C=C2\\c3cc(OC)c(OC)c(OC)c3CC[C@@H]2O)cc1F", "growth": "58.1%"}
{"smiles": "CCN(CC)C(=O)C1=C(C)NC(=O)NC1c1ccc2c(c1)OCO2", "note": "(stereo unspecified)", "growth": "100%"}
{"smiles": "COc1ccc(C=Nc2c(C(=O)Nc3cccc(Cl)c3C)sc3nc(C)c(C(=O)/C=C/c4ccc(OC)cc4)cc23)cc1", "growth": "53.8%"}
{"smiles": "CC(C)(C)c1ccc(S(=O)(=O)Oc2ccc(-c3sc4cc(OS(=O)(=O)c5ccc(C(C)(C)C)cc5)ccc4c3C(=O)c3ccc(OCCN4CCCCC4)cc3)cc2)cc1", "growth": "94.7%"}
{"smiles": "COc1cc(/C=C/c2cc(/C=C/c3ccc(O)c(OC)c3)n(C(=O)Nc3ccc(Cl)cc3)n2)ccc1O", "growth": "5.73% (active)"}
{"smiles": "O=c1cc(CP(=O)(O)O)c2cc(O)c(-c3ccccc3)cc2o1", "growth": "101%"}
{"tested_on": "NCI-H322M lung", "experiment": "NCI-60 one-dose screen, 48 h (100 = growth as untreated, 0 = no growth, -100 = all killed)", "conditions": "10 µM unless noted"}
{"smiles": "Cc1nc2sc(C(=O)Nc3cccc(Cl)c3C)c(N)c2cc1C(=O)/C=C/c1ccccc1", "growth": "19.1%"}
{"smiles": "CN1CCN(Cc2ccc(NC(=O)c3cncc(C#Cc4cnc(N)cc4C#N)c3)cc2C(F)(F)F)CC1", "growth": "17%"}
{"smiles": "c1cc(OCCN2CCCC2)ccc1CNc1ccc2nc(CCC3CCCCC3)[nH]c2c1", "growth": "78.2%"}
{"smiles": "CCN(CC)CCOc1ccc2c(-c3ccccc3)c(-c3ccc(OC)cc3)c(=O)oc2c1", "growth": "122%"}
{"smiles": "O=C1/C(=C/c2c[nH]c(=O)[nH]c2=O)SC(=S)N1Cc1ccccc1", "growth": "95.1%"}
{"smiles": "CCN(CC)CCCNc1cc(OC)c(OC)c2cccnc12", "growth": "85.1%"}
{"smiles": "COc1cc(Cc2cc(OC)c(O)c(OC)c2)cc(OC)c1O", "growth": "94.2%"}
{"smiles": "CSc1ccc(N2C(=N)C(=S)N(c3ccc(C)cc3)C2=O)cc1", "growth": "99%"}
{"smiles": "CCOC(=O)/C(=C(/C)NCC(C)C)c1cc(O)c(O)c2c(C)cc(=O)[nH]c12", "growth": "62.5%"}
{"smiles": "C/C(=C(\\c1ccc(OCCN2CCCCCC2)cc1)c1ccc(OC(=O)c2ccccc2)cc1)c1ccc(Cl)cc1", "growth": "71.7%"}
{"smiles": "COCCn1cc(-c2csc(-c3c[nH]c4ccc(F)cc34)n2)c2cccnc21", "growth": "63.2%"}
{"smiles": "Cc1ccc2cnc(N)c(C#Cc3cc(C(=O)Nc4ccc(CN5CCN(C)CC5)c(C(F)(F)F)c4)cnc3C)c2c1", "growth": "17.8%"}
{"smiles": "O=C(NNc1nc2cc(F)ccc2n2c(CN3CCOCC3)ccc12)c1ccccc1", "growth": "25.1%"}
{"smiles": "COc1ccc(-c2nc(SCC(=O)Nc3nc4ccc(C)cc4s3)[nH]c(=O)c2C#N)cc1OC", "growth": "101%"}
{"smiles": "CCOC(=O)c1ccc[nH]1", "growth": "84.3%"}
{"smiles": "COc1cc(Cc2cc(-c3ccccc3)nn(Cc3ccccc3)c2=O)cc(OC)c1OC", "growth": "78.5%"}
{"smiles": "O=C(Nc1ccc(Nc2ccncc2)cc1)c1ccc(Nc2ccnc3ccc([N+](=O)[O-])cc23)cc1", "growth": "116%"}
{"smiles": "C[C@H]1[C@H](C)CC[C@]2(C(=O)NCCNCCN)CC[C@]3(C)C(=CC[C@@H]4[C@@]5(C)CCC(=O)C(C)(C)[C@@H]5CC[C@]43C)[C@H]12", "growth": "85%"}
{"smiles": "COc1ccc(C/C(C)=C(\\c2ccc(Cl)cc2)c2ccc(OCCN3CCCC3)cc2)cc1", "growth": "91.6%"}
{"smiles": "CCOc1ccc(NC(=O)Nc2ccc(OCC)cc2)cc1", "growth": "104%"}
{"smiles": "Cc1ccc(NC(=O)c2cc3ccccc3cc2O)c(C)c1", "growth": "94.4%"}
{"smiles": "COC(=O)c1c2c(c[n+]([O-])c1C)C(=O)C=C(NCc1ccccc1)C2=O", "growth": "-100% (active)"}
{"smiles": "C=C1C(=O)O[C@H]2[C@H]1CC/C(CNC(=O)Cc1c[nH]c3ccccc13)=C\\CC[C@@]1(C)O[C@@H]21", "growth": "82.2%"}
{"smiles": "C#CCOc1ccc2nc(CCl)c(Cl)c(Nc3cccc(C(F)(F)F)c3)c2c1", "growth": "98.1%"}
{"smiles": "O=C1/C(=C/c2cccc(Br)c2)COc2ccc(O)cc21", "growth": "97.4%"}
{"smiles": "CCN(CC)CCOc1ccc(/C(=C(\\C)Cc2ccc(OC)cc2)c2ccc(OC(=O)NCc3ccccc3)cc2)cc1", "growth": "80.4%"}
{"smiles": "O=C(CCCCCCCC(=O)N1CCCCC1)N1CCCCC1", "growth": "115%"}
{"smiles": "Cc1ccc(-c2nc(SCC(=O)N3CCN(c4cc5c(cc4F)c(=O)c(C(=O)O)cn5C4CC4)CC3)nc(Cl)c2C#N)cc1", "growth": "101%"}
{"smiles": "CSc1ccc2c3c(n(C[C@H](O)CO)c(=O)c2c1)-c1ccccc1C3=O", "growth": "74.3%"}
{"smiles": "Cc1cn(C)cn1", "growth": "116%"}
{"smiles": "C#Cc1cccc(Nc2ncnc3cc(NC(=O)CCl)ccc23)c1", "growth": "-16.4% (active)"}
{"smiles": "O=S(=O)(NCCNc1nccc(-c2c(-c3ccc(F)c(O)c3)nc3sccn23)n1)c1ccc(Cl)cc1", "growth": "55.8%"}
{"smiles": "COc1ccc(C(O)c2cc3c(N)c(C(=O)Nc4cccc5ccccc45)sc3nc2C)cc1", "note": "(stereo unspecified)", "growth": "39.1%"}
{"smiles": "O=C(Nc1cc(Cl)ccc1O)c1ccccc1Nc1ccnc(C(F)(F)F)c1", "growth": "30.9%"}
{"smiles": "COc1ccc(/C=C2\\c3cc(OC)c(OC)c(OC)c3CC[C@@H]2O)cc1F", "growth": "66.3%"}
{"smiles": "CCN(CC)C(=O)C1=C(C)NC(=O)NC1c1ccc2c(c1)OCO2", "note": "(stereo unspecified)", "growth": "109%"}
{"smiles": "COc1ccc(C=Nc2c(C(=O)Nc3cccc(Cl)c3C)sc3nc(C)c(C(=O)/C=C/c4ccc(OC)cc4)cc23)cc1", "growth": "43.1%"}
{"smiles": "CC(C)(C)c1ccc(S(=O)(=O)Oc2ccc(-c3sc4cc(OS(=O)(=O)c5ccc(C(C)(C)C)cc5)ccc4c3C(=O)c3ccc(OCCN4CCCCC4)cc3)cc2)cc1", "growth": "96.1%"}
{"smiles": "COc1cc(/C=C/c2cc(/C=C/c3ccc(O)c(OC)c3)n(C(=O)Nc3ccc(Cl)cc3)n2)ccc1O", "growth": "22.1%"}
{"smiles": "O=c1cc(CP(=O)(O)O)c2cc(O)c(-c3ccccc3)cc2o1", "growth": "101%"}
